Among the targets are RELARELA (p65 homodimer) (Homo sapiens, UniProt Q04206 1-307); p50p50 homodimer (Homo sapiens, UniProt P19838 7-356); RELB subunit;p50 subunit (Homo sapiens;Homo sapiens, UniProt Q01201;P19838 120-401;7-356).
Holding throughout (test): protein binding microarray; high values mean tight binding
Holding throughout (details): dsDNA, one strand shown

A further assay deals with T1, p52p52 homodimer (Homo sapiens, UniProt Q00653 4-332).
T1 sequence: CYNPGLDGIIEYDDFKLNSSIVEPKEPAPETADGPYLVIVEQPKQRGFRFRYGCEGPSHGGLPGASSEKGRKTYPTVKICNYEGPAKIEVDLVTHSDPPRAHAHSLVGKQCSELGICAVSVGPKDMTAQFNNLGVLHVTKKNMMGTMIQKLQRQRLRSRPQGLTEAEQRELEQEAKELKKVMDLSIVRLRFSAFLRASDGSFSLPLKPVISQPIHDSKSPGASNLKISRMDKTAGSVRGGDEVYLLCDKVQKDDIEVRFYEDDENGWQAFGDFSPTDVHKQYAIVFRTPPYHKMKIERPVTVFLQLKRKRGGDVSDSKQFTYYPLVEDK

Assay [1] concerns the target RELA (p65) subunit of heterodimer;p50 subunit (Homo sapiens;Homo sapiens, UniProt Q04206;P19838 1-307;7-356).
Assay [2] addresses RELA (p65) subunit of heterodimer;p52 subunit (Homo sapiens;Homo sapiens, UniProt Q04206;Q00653 1-307;4-332).
In another assay the target is T2, RELB subunit;p52 subunit (Homo sapiens;Homo sapiens, UniProt Q01201;Q00653 120-401;4-332).
T2 sequence 1: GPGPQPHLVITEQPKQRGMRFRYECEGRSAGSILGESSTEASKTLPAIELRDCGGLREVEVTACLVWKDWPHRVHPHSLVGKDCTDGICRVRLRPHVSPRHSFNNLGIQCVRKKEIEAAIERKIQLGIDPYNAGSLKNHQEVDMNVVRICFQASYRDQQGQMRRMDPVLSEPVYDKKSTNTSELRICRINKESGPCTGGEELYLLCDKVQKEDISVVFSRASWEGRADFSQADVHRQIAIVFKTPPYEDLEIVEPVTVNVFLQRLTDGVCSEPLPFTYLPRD
T2 sequence 2: T1 sequence

Assay [3] has as its target C-Rel subunit;p50 subunit (Homo sapiens;Homo sapiens, UniProt Q04864;P19838 1-285;7-356).
Assay [4] concerns the target T3, C-Rel subunit;p52 subunit (Homo sapiens;Homo sapiens, UniProt Q04864;Q00653 1-285;4-332).
T3 sequence 1: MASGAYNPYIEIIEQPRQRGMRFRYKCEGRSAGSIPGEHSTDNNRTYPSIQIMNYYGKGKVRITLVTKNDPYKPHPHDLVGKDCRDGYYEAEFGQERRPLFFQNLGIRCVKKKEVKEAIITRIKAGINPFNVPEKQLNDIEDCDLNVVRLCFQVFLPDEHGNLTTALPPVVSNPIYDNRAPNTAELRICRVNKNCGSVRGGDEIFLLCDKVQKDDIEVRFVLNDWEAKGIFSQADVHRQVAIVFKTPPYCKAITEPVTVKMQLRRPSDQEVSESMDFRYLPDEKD
T3 sequence 2: T1 sequence

RELA (p65) subunit of heterodimer;p50 subunit, sequence (Q04206 1-307, chain 1 of 2): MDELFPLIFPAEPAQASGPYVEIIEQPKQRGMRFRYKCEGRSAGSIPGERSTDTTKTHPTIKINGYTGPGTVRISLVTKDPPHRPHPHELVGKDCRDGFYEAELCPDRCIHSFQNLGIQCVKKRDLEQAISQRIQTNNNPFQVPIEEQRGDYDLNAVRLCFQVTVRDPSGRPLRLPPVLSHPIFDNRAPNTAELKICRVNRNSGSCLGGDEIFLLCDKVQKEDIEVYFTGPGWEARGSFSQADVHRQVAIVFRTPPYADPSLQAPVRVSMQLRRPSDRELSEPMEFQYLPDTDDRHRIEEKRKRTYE
RELA (p65) subunit of heterodimer;p50 subunit, sequence (P19838 7-356, chain 2 of 2): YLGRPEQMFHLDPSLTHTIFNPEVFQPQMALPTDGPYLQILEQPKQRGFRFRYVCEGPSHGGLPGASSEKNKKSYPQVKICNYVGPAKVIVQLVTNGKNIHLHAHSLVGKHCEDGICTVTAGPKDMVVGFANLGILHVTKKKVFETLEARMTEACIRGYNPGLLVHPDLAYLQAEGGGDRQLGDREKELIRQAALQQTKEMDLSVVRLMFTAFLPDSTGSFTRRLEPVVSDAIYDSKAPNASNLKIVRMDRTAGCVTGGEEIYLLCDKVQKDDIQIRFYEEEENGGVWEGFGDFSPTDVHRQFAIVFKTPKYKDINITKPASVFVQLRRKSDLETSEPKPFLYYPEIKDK
RELARELA (p65 homodimer), sequence (Q04206 1-307): as the sequence (Q04206 1-307, chain 1 of 2) above
p50p50 homodimer, sequence (P19838 7-356): as the sequence (P19838 7-356, chain 2 of 2) above

In the case of GAAGTACCCCC, the binding signal worked out at 0.109 z-score with RELARELA (p65 homodimer); 1.25 z-score with p50p50 homodimer; 0.815 z-score in the assay with p52p52 homodimer; 1.31 z-score in [1]; 1.14 z-score in assay [2]; 1.27 z-score with RELB subunit;p50 subunit. The binding signal with RELB subunit;p52 subunit was 1.33 z-score; in assay [3], 0.887 z-score; in [4], 0.946 z-score.

CGAAGCATCCT: the binding signal was -1.05 z-score with RELARELA (p65 homodimer); -3.51 z-score with p50p50 homodimer; -0.775 z-score in the assay with p52p52 homodimer; -1.25 z-score in assay [1]; -1.09 z-score in assay [2]; -1.1 z-score with RELB subunit;p50 subunit. In addition, the results for the binding signal (with RELB subunit;p52 subunit; in assay [3]; in [4]) were -1.02 z-score, -1.65 z-score and -1 z-score, respectively.

In the case of GAGAGCCCCCC, the binding signal with RELARELA (p65 homodimer) was -1.07 z-score; with p50p50 homodimer it was 1.13 z-score; in the assay with p52p52 homodimer it was 0.398 z-score; in assay [1], 0.853 z-score; in [2], 0.722 z-score; in the assay with RELB subunit;p50 subunit it was 0.759 z-score. In addition, the binding signal with RELB subunit;p52 subunit was determined as 0.733 z-score; in assay [3] it was 0.773 z-score; in assay [4] it was 0.389 z-score.

In the case of AGGTTTATCCT, the binding signal with RELARELA (p65 homodimer) is -0.465 z-score; with p50p50 homodimer, -0.953 z-score; with p52p52 homodimer, -0.558 z-score; in assay [1] it was -1.01 z-score; in assay [2], -0.905 z-score; with RELB subunit;p50 subunit it was -0.943 z-score. For the same sequence, the binding signal in the assay with RELB subunit;p52 subunit was -0.798 z-score; in assay [3] it was -1.17 z-score; in [4], -0.61 z-score.

As to GGAGACTTCCC, the binding signal is 1.11 z-score with RELARELA (p65 homodimer); 0.00445 z-score with p50p50 homodimer; 0.117 z-score with p52p52 homodimer; 0.505 z-score in assay [1]; 0.17 z-score in assay [2]; -0.132 z-score with RELB subunit;p50 subunit. Moreover, the binding signal with RELB subunit;p52 subunit is -0.125 z-score; in assay [3], 0.335 z-score; in assay [4], 0.286 z-score.

With AAAAGCGTCCC, the binding signal with RELARELA (p65 homodimer) came out at 0.0306 z-score; with p50p50 homodimer, 0.282 z-score; in the assay with p52p52 homodimer, 0.41 z-score; in [1], 0.21 z-score; in assay [2], 0.286 z-score; with RELB subunit;p50 subunit it was 0.48 z-score. For the same sequence, the binding signal in the assay with RELB subunit;p52 subunit was determined as 0.821 z-score; in assay [3], 0.207 z-score; in assay [4], 0.0784 z-score.

With CGAGTTATCCT, the binding signal in the assay with RELARELA (p65 homodimer) was -0.476 z-score; in the assay with p50p50 homodimer, -1.24 z-score; with p52p52 homodimer, -0.637 z-score; in assay [1], -1.02 z-score; in assay [2] it was -0.873 z-score; in the assay with RELB subunit;p50 subunit, -1.13 z-score. The binding signal with RELB subunit;p52 subunit is -0.889 z-score; in [3] it was -1.27 z-score; in assay [4] it was -0.871 z-score.

On to AGAGAGGTCCT, for which the binding signal with RELARELA (p65 homodimer) is 0.413 z-score; in the assay with p50p50 homodimer it was -1.58 z-score; with p52p52 homodimer it was -0.36 z-score; in assay [1], -0.866 z-score; in [2], -0.592 z-score; with RELB subunit;p50 subunit it was -0.624 z-score. Besides, the binding signal is -0.363 z-score with RELB subunit;p52 subunit, -1.31 z-score in assay [3] and -0.537 z-score in assay [4].

Turning to GAAATAGTCCC, the binding signal with RELARELA (p65 homodimer) worked out at 0.835 z-score; in the assay with p50p50 homodimer, 1.16 z-score; with p52p52 homodimer it was 1.31 z-score; in assay [1], 1.16 z-score; in assay [2], 0.964 z-score; in the assay with RELB subunit;p50 subunit, 1.38 z-score. Also, the binding signal in the assay with RELB subunit;p52 subunit is 0.953 z-score; in assay [3] it was 0.838 z-score; in [4] it was 0.853 z-score.

As for AAGATGCCCCC, the binding signal with RELARELA (p65 homodimer) came out at 0.101 z-score; with p50p50 homodimer it was 1.09 z-score; with p52p52 homodimer, 0.461 z-score; in assay [1], 0.893 z-score; in assay [2] it was 0.788 z-score; with RELB subunit;p50 subunit, 0.97 z-score. The binding signal with RELB subunit;p52 subunit worked out at 1.17 z-score; in assay [3], 1.03 z-score; in assay [4] it was 0.633 z-score.

As for CAGATCGTCCT, the binding signal in the assay with RELARELA (p65 homodimer) is -0.0967 z-score; with p50p50 homodimer, -1.22 z-score; with p52p52 homodimer, -0.471 z-score; in [1], -1 z-score; in [2], -0.796 z-score; with RELB subunit;p50 subunit, -0.842 z-score. Moreover, the figures for the binding signal (in the assay with RELB subunit;p52 subunit; in [3]; in [4]) were -0.777 z-score, -1.17 z-score and -0.663 z-score, respectively.

On to GGGGAATTCCC, for which the binding signal in the assay with RELARELA (p65 homodimer) is 4.86 z-score; with p50p50 homodimer, 2.07 z-score; with p52p52 homodimer it was 3.41 z-score; in assay [1], 3.6 z-score; in [2], 3.73 z-score; with RELB subunit;p50 subunit it was 3.87 z-score. The results for the binding signal (with RELB subunit;p52 subunit; in assay [3]; in [4]) were 3.85 z-score, 3.14 z-score and 4.19 z-score, respectively.

For GGAATGCCCCC, the binding signal in the assay with RELARELA (p65 homodimer) amounted to 2.8 z-score; with p50p50 homodimer, 1.02 z-score; with p52p52 homodimer, 1.8 z-score; in assay [1] it was 2.08 z-score; in [2] it was 2.18 z-score; in the assay with RELB subunit;p50 subunit it was 1.13 z-score. The binding signal in the assay with RELB subunit;p52 subunit is 1.75 z-score; in [3], 1.61 z-score; in assay [4] it was 2.48 z-score.

AAAAGAATCCC: the binding signal with RELARELA (p65 homodimer) worked out at 0.306 z-score; with p50p50 homodimer, 0.444 z-score; with p52p52 homodimer, 0.44 z-score; in assay [1], 0.389 z-score; in [2] it was 0.575 z-score; with RELB subunit;p50 subunit it was 0.356 z-score. For the same sequence, the binding signal was 0.317 z-score with RELB subunit;p52 subunit, 0.495 z-score in assay [3] and 0.359 z-score in assay [4].

Consider CGGAAATCCCT, for which the binding signal is 2.44 z-score with RELARELA (p65 homodimer); 1.09 z-score in the assay with p50p50 homodimer; 1.3 z-score with p52p52 homodimer; 1.35 z-score in [1]; 1.25 z-score in assay [2]; 0.939 z-score in the assay with RELB subunit;p50 subunit. The binding signal is 1.47 z-score with RELB subunit;p52 subunit, 1.21 z-score in assay [3] and 1.56 z-score in assay [4].

The record behind these values is publication PMC3218832.
